Assay results as given in PubChem BioAssay (EPA / NIEHS).
Inconclusive results are not listed. Calls of active or inactive are those of the source. How the source made its calls, unless noted: active means hit-call score of the fitted dose curve at least 0.9, where 1 is the maximum; inactive means score below 0.9.

Key:
[1] = target: Glucocorticoid receptor (Homo sapiens) (UniProt P04150); assay: ATG_GR_TRANS: Attagene TRANS-FACTORIAL HepG2 Assay for human Glucocorticoid Receptor (GR) (AID 2282978; active means hit-call score of the fitted dose curve at least 0.9, where 1 is the maximum;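 further: activators score as hits since higher reporter transcript over DMSO is fitted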); conditions: HepG2 Attagene TRANS GR reporter, mRNA transcription
Summary of the method: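 Transiently transfected HepG2 cells express chimeric NR-GAL4 proteins acting on GAL4-UAS reporter units. Compounds are applied for 24 h. mRNA induction over DMSO is measured by capillary electrophoresis.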

[2] = target: Hepatocyte nuclear factor 4-alpha (Homo sapiens) (UniProt P41235); assay: ATG_HNF4a_TRANS: Attagene TRANS-FACTORIAL HepG2 Assay for human Hepatocyte Nuclear Factor 4 alpha (HNF4a) (AID 2282982; active means hit-call score of the fitted dose curve at least 0.9, where 1 is the maximum); conditions: HepG2 HNF4a transactivation reporter, mRNA readout
Summary of the method: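 Readout is fluorescent reporter-transcript fragments resolved by capillary electrophoresis after RT-PCR from HepG2 cells dosed for 24 h. Cells carried transfected GAL4-UAS reporter constructs measuring exogenous NR-GAL4 chimera activity; DMSO served as baseline.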

[3] = target: Transcriptional activator Myb (Homo sapiens) (UniProt P10242); assay: ATG_Myb_CIS: Attagene CIS-FACTORIAL HepG2 Assay for human Myeloblastosis (Myb) Proto-Oncogene Transcription Factor (AID 2282986); conditions: HepG2 Attagene CIS-FACTORIAL Myb reporter transcription; actives raise or lower the signal
Summary of the method: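 Using HepG2 liver cells bearing transiently transfected cis-promoter reporter constructs, the assay measures induction or loss of reporter mRNA after 24 hours of dosing. Detection used fluorescently labeled RT-PCR products separated by capillary electrophoresis.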

[4] = target: Nuclear respiratory factor 1 (Homo sapiens) (UniProt Q16656); assay: ATG_NRF1_CIS: Attagene CIS-FACTORIAL HepG2 Assay for human Nuclear Respiratory Factor 1 (NRF1) Orphan Gene (AID 2282987); conditions: HepG2 NRF1 cis-element reporter, Attagene multiplex; actives raise or lower the signal
Summary of the method: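 Reporter mRNA induction or loss in HepG2 cells after 24 h dosing; cis-regulated reporter constructs report endogenous transcription-factor activity. Quantified by RT-PCR/capillary electrophoresis fluorescence, DMSO-referenced.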

[5] = ATG_NFI_CIS: Attagene CIS-FACTORIAL HepG2 Assay for human Nuclear Factor I (NFI) (AID 2282989); conditions: HepG2 cis-regulatory reporter, NFI response element transcription; actives raise or lower the signal
Summary of the method: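 Endogenous TF activity in HepG2 cells transiently transfected with cis-element-driven multiplexed reporter units, read 24 h after dosing. Reporter mRNA quantified by RT-PCR, 6-FAM labelling, HpaI digestion and capillary electrophoresis; bidirectional fit versus DMSO.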

[6] = target: Myc proto-oncogene protein (Homo sapiens) (UniProt P01106); assay: ATG_Myc_CIS: Attagene CIS-FACTORIAL HepG2 Assay for human Myelocytomatosis (Myc) Proto-Oncogene Transcription Factor (AID 2282990); conditions: HepG2, Attagene cis-reporter transcription factor activity; actives raise or lower the signal
Summary of the method: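 HepG2, transient MRTU transfection (cis promoters, endogenous TFs); 24 h dosing; TriZol RNA → oligo(dT) RT → PCR → 6-FAM primer extension → HpaI cut → CE. Bidirectional fit vs DMSO.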

[7] = ATG_NF_kB_CIS: Attagene CIS-FACTORIAL HepG2 Assay for human Nuclear Factor Kappa B (NF-kB) (AID 2282991); conditions: HepG2 Attagene cis-factorial NF-kB reporter mRNA; actives raise or lower the signal
Summary of the method: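 DMSO served as negative control and baseline for bidirectional curve fitting. Transiently transfected HepG2 cells were dosed for 24 h, then reporter transcripts were measured by RT-PCR with capillary electrophoresis detection.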

[8] = ATG_NRF2_ARE_CIS: Attagene CIS-FACTORIAL HepG2 Assay for human Nuclear Factor Erythroid 2 Related Factor 2 (NFR2) response to Antioxidant Response Elements (ARE) (AID 2282992); conditions: HepG2 Attagene ARE/NRF2 reporter, transcription factor activity; actives raise or lower the signal;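 on AC50: reporter mRNA level measured by RT-PCR and capillary electrophoresis fluorescence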
Summary of the method: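 HepG2 cells transiently transfected with multiplexed cis-regulated reporter transcription units measure endogenous transcription factor activity. Reporter mRNA at 24 h is quantified by RT-PCR, fluorescent labelling and capillary electrophoresis, with bidirectional fitting relative to DMSO.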

[9] = ATG_Oct_MLP_CIS: Attagene CIS-FACTORIAL HepG2 Assay for human Octamer-Binding Transcription Factor (Oct) (AID 2282993); conditions: HepG2 Attagene cis-factorial Oct reporter, mRNA; actives raise or lower the signal
Summary of the method: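 HepG2 cells transiently transfected with cis-element-driven reporter transcription units (endogenous TF activity); 24 h compound exposure. Reporter mRNA quantified by RT-PCR, 6-FAM labelling, HpaI digestion and capillary electrophoresis; bidirectional fit versus DMSO baseline.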

[10] = BSK_3C_TissueFactor: BioMAP Diversity Plus: 3C Assay for Tissue Factor Biomarker Activity (AID 2282997); conditions: BioMAP 3C HUVEC, tissue factor biomarker readout; actives raise or lower the signal
Summary of the method: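 Endothelial monolayers (human umbilical vein, primary) are dosed, incubated 24 h, and assayed for Tissue Factor by ELISA; DMSO serves as negative control for bidirectional fitting.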

[11] = BSK_3C_uPAR: BioMAP Diversity Plus: 3C Assay for Urokinase-type plasminogen activator receptor (uPAR) Biomarker Activity (AID 2282998); conditions: BioMAP 3C HUVEC, uPAR biomarker ELISA; actives raise or lower the signal
Summary of the method: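 Primary human umbilical vein endothelial cells, 3C system; surface uPAR measured by ELISA 24 h after dosing. Cytotoxicity via SRB total protein in parallel cultures; bidirectional fit against DMSO.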

[12] = BSK_3C_VCAM1: BioMAP Diversity Plus: 3C Assay for Vascular cell adhesion molecule 1 (VCAM1) Biomarker Activity (AID 2282999); conditions: BioMAP 3C HUVEC, VCAM1 ELISA, cytokine-stimulated; actives raise or lower the signal
Summary of the method: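 Endothelial cells from human umbilical vein are treated with test chemical. At 24 h, VCAM-1 is measured by ELISA, and responses in either direction are fitted relative to DMSO.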

[13] = BSK_4H_Eotaxin3: BioMAP Diversity Plus: 4H Assay for Eotaxin 3 Biomarker Activity (AID 2283000); conditions: primary human endothelial cells (HUVEC); actives raise or lower the signal
Summary of the method: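 ELISA quantitation of CCL26 (Eotaxin-3) protein from chemically dosed human vascular endothelial cells at 24 h; increases and decreases both scored relative to DMSO-treated baseline.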

[14] = target: human Peroxisome Proliferator-activated Receptor alpha (PPARa), PPARA (gene 5465) (UniProt Q07869); assay: ATG_PPARa_TRANS: Attagene TRANS-FACTORIAL HepG2 Assay for human Peroxisome Proliferator-activated Receptor alpha (PPARa) (AID 2283001; active means hit-call score of the fitted dose curve at least 0.9, where 1 is the maximum;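 on AC50: potency for gain of reporter signal over DMSO so agonist or activator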)
Summary of the method: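 Read-out is fluorescence of reporter cDNA fragments resolved by capillary electrophoresis after RT-PCR. Human HepG2 liver cells carried transfected PPARa-Gal4 chimera and GAL4-UAS reporter units, treated 24 h; activity scored as increase over DMSO.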

[15] = target: Oxysterols receptor LXR-beta (Homo sapiens) (UniProt P55055); assay: ATG_LXRb_TRANS: Attagene TRANS-FACTORIAL HepG2 Assay for human Liver X Receptor beta (LXRb) (AID 2282981; active means hit-call score of the fitted dose curve at least 0.9, where 1 is the maximum); conditions: HepG2 Attagene TRANS GAL4-LXRb reporter, mRNA
Summary of the method: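 Transient transfection HepG2 (multiplexed RTUs, GAL4-UAS); NR-Gal4 chimera; 24 h exposure; RNA → RT-PCR → 6-FAM primer extension → HpaI → CE; increase vs DMSO.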

[16] = ATG_M_32_TRANS: Attagene TRANS-FACTORIAL HepG2 Assay for M32 Transcription Factor (Internal Marker) (AID 2282984; active means hit-call score of the fitted dose curve at least 0.9, where 1 is the maximum;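 further: transcript level of a background control reporter unit measured by RT-PCR and capillary electrophoresis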); conditions: HepG2 Attagene TRANS M32 internal marker reporter
Summary of the method: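 Measures reporter mRNA induction in human HepG2 liver cells after 24 h chemical treatment. Transcripts from transiently transfected GAL4-UAS reporter units are amplified, fluorescently labelled and sized by capillary electrophoresis; gain of signal relative to DMSO.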

[17] = target: Bile acid receptor (Homo sapiens) (UniProt Q96RI1); assay: ATG_FXR_TRANS: Attagene TRANS-FACTORIAL HepG2 Assay for Farnesoid X Receptor (FXR) (AID 2282979; active means hit-call score of the fitted dose curve at least 0.9, where 1 is the maximum;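 further: hits raise reporter mRNA above DMSO so AC50 marks FXR activation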); conditions: HepG2 Attagene TRANS FXR-GAL4 reporter transcription
Summary of the method: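 After 24 h chemical treatment of transfected HepG2 cells, GAL4-UAS reporter transcripts driven by an exogenous FXR-GAL4 fusion were measured by RT-PCR and capillary electrophoresis. Increases over DMSO were fitted.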

[18] = target: Cellular tumor antigen p53 (Homo sapiens) (UniProt P04637); assay: ATG_p53_CIS: Attagene CIS-FACTORIAL HepG2 Assay for human p53 Transcription Factor (AID 2282994); conditions: HepG2 p53 cis-element reporter, Attagene mRNA; actives raise or lower the signal
Summary of the method: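 HepG2 cells transiently transfected with multiplexed cis-regulated reporter transcription units read endogenous TF activity. After 24 h compound exposure, reporter mRNA was quantified by RT-PCR, fluorescent labelling, HpaI digestion and capillary electrophoresis; bidirectional fits versus DMSO baseline.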

[19] = target: Nuclear receptor subfamily 4 group A member 2 (Homo sapiens) (UniProt P43354); assay: ATG_NURR1_TRANS: Attagene TRANS-FACTORIAL HepG2 Assay for human Nuclear Receptor Related Protein 1 (NURR1) (AID 2282985; active means hit-call score of the fitted dose curve at least 0.9, where 1 is the maximum); conditions: HepG2 Attagene TRANS reporter, mRNA readout
Summary of the method: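 Transient transfection of HepG2, human liver cells, with multiple GAL4-UAS reporter transcription units. Cells dosed 24 h, RNA isolated, reverse-transcribed, PCR-amplified, FAM-labelled, HpaI-digested, sized by capillary electrophoresis. DMSO served as negative control.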

[20] = ATG_M_06_TRANS: Attagene TRANS-FACTORIAL HepG2 Assay for M06 Transcription Factor (Internal Marker) (AID 2282983; active means hit-call score of the fitted dose curve at least 0.9, where 1 is the maximum;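 further: reporter transcript level by RT-PCR then capillary electrophoresis fluorescence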); conditions: HepG2 Attagene TRANS M06 internal marker reporter
Summary of the method: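 Internal-marker background readout from a multiplexed TRANS reporter system in HepG2; 24 h dosing; mRNA induction quantified by RT-PCR plus capillary electrophoresis fluorescence; DMSO as negative control and baseline.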

Measured: AC50

Oxysterols receptor LXR-beta (Homo sapiens), sequence (P55055 whole entry, looked up, the tested form may be a part): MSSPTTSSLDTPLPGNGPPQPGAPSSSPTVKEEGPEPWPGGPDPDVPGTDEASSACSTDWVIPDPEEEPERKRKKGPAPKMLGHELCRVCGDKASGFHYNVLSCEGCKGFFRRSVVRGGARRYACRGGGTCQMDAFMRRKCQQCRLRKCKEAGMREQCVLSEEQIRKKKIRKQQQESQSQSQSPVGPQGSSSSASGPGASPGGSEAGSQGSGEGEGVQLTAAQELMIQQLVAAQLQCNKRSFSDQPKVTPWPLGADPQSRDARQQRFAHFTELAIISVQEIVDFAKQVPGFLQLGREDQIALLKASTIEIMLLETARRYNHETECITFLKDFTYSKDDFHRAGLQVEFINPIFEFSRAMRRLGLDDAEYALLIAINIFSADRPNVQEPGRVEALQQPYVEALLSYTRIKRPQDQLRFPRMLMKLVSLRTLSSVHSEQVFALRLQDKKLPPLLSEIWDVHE
Myc proto-oncogene protein (Homo sapiens), sequence (P01106 whole entry, looked up): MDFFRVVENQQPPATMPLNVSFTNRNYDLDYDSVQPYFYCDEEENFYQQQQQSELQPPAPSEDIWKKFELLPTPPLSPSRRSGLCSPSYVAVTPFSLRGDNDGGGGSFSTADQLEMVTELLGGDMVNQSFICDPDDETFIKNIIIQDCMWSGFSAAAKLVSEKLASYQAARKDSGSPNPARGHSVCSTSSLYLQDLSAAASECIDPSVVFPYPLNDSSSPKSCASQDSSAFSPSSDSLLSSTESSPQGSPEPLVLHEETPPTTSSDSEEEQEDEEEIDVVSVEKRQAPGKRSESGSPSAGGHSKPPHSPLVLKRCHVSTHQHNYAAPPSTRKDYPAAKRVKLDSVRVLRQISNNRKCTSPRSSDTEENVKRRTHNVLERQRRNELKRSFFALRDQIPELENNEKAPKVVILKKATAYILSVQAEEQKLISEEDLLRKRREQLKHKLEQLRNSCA
Glucocorticoid receptor (Homo sapiens), sequence (P04150 whole entry, looked up, the tested form may be a part): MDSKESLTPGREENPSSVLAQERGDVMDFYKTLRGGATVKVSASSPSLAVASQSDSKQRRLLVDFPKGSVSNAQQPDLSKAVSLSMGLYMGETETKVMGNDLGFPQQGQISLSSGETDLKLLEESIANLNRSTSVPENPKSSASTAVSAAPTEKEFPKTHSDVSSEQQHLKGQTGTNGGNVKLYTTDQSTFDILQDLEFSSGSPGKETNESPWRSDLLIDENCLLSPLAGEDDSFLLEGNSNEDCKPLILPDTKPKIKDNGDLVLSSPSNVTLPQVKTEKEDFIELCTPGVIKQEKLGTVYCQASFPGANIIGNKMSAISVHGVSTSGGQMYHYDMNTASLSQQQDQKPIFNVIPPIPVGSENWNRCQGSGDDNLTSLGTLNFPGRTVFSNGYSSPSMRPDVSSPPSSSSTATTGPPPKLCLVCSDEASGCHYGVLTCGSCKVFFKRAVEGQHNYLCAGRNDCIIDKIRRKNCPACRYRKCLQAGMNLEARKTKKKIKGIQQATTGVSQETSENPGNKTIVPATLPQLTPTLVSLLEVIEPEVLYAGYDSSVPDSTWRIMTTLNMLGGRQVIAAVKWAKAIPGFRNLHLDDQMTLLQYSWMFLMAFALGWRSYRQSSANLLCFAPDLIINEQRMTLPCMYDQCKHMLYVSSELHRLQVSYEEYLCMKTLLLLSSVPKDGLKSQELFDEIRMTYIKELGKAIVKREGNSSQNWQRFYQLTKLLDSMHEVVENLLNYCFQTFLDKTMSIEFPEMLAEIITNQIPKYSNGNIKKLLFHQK
Hepatocyte nuclear factor 4-alpha (Homo sapiens), sequence (P41235 whole entry, looked up, the tested form may be a part): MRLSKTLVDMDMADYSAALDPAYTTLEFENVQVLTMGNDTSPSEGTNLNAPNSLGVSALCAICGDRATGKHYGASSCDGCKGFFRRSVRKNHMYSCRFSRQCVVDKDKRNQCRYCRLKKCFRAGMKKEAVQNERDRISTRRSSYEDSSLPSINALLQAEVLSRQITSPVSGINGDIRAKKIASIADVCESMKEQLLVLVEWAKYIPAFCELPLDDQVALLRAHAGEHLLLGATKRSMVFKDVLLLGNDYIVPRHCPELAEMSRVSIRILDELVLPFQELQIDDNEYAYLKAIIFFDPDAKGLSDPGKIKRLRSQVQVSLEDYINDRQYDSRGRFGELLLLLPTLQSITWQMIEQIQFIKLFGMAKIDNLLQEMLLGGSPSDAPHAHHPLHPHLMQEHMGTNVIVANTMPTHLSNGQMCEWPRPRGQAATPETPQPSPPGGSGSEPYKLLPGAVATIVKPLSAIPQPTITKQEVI
Nuclear respiratory factor 1 (Homo sapiens), sequence (Q16656 whole entry, looked up): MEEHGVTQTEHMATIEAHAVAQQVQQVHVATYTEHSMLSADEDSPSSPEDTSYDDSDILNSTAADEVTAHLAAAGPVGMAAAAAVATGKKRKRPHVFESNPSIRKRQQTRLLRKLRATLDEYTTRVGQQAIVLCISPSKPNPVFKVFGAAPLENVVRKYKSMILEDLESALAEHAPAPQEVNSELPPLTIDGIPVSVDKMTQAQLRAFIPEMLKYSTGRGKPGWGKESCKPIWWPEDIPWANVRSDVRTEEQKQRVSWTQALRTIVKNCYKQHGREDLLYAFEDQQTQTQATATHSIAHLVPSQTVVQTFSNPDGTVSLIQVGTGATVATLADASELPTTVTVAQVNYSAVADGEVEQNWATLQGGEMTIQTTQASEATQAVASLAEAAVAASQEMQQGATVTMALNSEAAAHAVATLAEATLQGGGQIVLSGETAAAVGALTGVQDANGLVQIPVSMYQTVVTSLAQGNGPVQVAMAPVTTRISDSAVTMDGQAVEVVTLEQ
Transcriptional activator Myb (Homo sapiens), sequence (P10242 whole entry, looked up): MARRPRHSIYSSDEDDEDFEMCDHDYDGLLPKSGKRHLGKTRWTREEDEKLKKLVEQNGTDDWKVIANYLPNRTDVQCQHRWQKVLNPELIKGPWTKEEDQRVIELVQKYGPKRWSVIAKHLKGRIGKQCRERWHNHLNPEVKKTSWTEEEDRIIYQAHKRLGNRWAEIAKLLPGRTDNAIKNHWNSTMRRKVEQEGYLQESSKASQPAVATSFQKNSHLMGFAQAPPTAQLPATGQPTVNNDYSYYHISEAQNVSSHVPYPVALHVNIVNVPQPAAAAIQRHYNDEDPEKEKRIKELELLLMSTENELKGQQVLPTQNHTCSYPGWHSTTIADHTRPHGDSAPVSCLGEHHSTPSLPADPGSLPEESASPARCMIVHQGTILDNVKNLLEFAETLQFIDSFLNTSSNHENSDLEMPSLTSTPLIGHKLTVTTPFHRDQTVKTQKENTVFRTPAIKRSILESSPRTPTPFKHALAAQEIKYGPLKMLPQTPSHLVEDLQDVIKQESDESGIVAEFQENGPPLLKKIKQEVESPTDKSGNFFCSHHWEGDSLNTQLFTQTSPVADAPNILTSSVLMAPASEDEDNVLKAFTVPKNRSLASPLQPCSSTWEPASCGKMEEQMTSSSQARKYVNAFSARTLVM
human Peroxisome Proliferator-activated Receptor alpha (PPARa), PPARA (gene 5465), sequence (Q07869 whole entry, looked up, the tested form may be a part): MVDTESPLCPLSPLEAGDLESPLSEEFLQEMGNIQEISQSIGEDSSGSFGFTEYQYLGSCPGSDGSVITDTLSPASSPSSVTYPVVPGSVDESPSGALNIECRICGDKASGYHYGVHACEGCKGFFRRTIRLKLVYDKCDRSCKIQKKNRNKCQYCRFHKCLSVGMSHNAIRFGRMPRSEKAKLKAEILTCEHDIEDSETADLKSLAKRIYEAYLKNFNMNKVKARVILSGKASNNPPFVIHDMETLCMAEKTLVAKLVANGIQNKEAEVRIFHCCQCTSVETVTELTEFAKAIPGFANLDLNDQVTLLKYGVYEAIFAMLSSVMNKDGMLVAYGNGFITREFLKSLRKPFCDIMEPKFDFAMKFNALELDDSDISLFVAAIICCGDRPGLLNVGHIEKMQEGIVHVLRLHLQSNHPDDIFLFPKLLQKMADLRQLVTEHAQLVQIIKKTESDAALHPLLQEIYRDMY
Bile acid receptor (Homo sapiens), sequence (Q96RI1 whole entry, looked up, the tested form may be a part): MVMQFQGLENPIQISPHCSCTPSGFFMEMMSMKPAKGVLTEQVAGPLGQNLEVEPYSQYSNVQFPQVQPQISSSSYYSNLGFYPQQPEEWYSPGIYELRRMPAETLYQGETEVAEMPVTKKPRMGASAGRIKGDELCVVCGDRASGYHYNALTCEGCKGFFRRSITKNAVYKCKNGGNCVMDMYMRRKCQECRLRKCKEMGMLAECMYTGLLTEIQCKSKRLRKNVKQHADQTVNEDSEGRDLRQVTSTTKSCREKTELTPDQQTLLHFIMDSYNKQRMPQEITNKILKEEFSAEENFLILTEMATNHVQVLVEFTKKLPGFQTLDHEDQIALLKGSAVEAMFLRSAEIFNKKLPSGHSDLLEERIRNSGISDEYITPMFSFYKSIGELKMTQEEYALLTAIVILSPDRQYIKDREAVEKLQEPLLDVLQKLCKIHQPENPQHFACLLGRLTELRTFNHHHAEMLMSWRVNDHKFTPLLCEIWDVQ
Cellular tumor antigen p53 (Homo sapiens), sequence (P04637 whole entry, looked up): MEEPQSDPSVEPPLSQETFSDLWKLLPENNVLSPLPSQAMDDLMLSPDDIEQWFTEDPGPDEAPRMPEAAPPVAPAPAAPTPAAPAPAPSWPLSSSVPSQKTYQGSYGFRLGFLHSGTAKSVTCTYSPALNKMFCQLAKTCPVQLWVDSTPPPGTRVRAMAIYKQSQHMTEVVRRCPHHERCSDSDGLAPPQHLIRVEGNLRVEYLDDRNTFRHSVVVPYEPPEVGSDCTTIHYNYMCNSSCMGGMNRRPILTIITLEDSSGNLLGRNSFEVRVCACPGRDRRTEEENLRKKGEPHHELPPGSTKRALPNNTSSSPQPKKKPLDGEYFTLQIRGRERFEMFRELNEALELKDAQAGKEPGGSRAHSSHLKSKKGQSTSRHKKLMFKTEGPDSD

CCCCCCCCCCCCCCCCO
not listed: [15] | [16] | [17] | [18] | [19] | [20]
inactive: all other assays above

OCC(CO)n1cnc(-c2ccc(F)cc2)c1-c1ccnc(Oc2ccccc2)n1
active: [8] 25.3 µM
not listed: [2] | [16] | [17] | [18] | [19] | [20]
inactive: all other assays above

COC(=O)[C@H]1[C@H]2C[C@@H]3c4[nH]c5cc(OC)ccc5c4CCN3C[C@H]2C[C@@H](OC(=O)c2cc(OC)c(OC)c(OC)c2)[C@@H]1OC
active: [8] 45.5 µM | [10] 10.4 µM | [11] 23.2 µM | [12] 11.4 µM | [13] 25.7 µM
inactive: [1] | [16] | [3] | [4] | [5] | [6] | [9] | [14]

CN(C)C(=O)NC1(c2ccccc2)CCN(CCC[C@]2(c3ccc(Cl)c(Cl)c3)CCCN(C(=O)c3ccccc3)C2)CC1
active: [4] 4.5 µM | [5] 3.32 µM | [6] 5.05 µM | [7] 2.84 µM | [8] 1.64 µM | [9] 4.31 µM | [10] 4.37 µM | [14] 4.2 µM
not listed: [1] | [19] | [20]
inactive: all other assays above

c1ccc2occc2c1
not listed: [1] | [2] | [16] | [20]
inactive: all other assays above

CC(C)c1cccc(C(C)C)c1NC(=O)NS(=O)(=O)c1cc(C(C)(C)O)co1
not listed: [1] | [7] | [16] | [17] | [18]
inactive: all other assays above

O=C(N[C@@H](c1ccccc1)[C@@H]1CCCCN1)c1cccc(C(F)(F)F)c1Cl
active: [4] 56.9 µM | [6] 54 µM | [7] 53.2 µM | [8] 9.19 µM | [9] 22.6 µM | [10] 20 µM | [11] 20 µM
not listed: [1] | [2] | [16] | [18] | [19]
inactive: all other assays above

COC(=O)CCC(=O)OC
not listed: [1] | [2] | [14] | [15] | [16] | [18] | [19] | [20]
inactive: all other assays above
